Experimental data from PubChem BioAssay (NCATS).
Records with an inconclusive call do not appear. The source made the active and inactive calls. Unless noted, calls follow the shape of the dose curve; as a rule, active = well fitted curve in either direction with a large enough effect (not every such curve was filed as active); inconclusive = small, poorly fitted or top-dose-only effect, or another doubt; inactive = flat fitted curve, though single readings scatter.

Tests used:
[1] = target: Lysosomal acid glucosylceramidase (Homo sapiens) (UniProt P04062); experiment: Glucocerebrosidase-p2 (AID 348; in the data active = potency below about 10 µM; also: potency is read from the fitted curve at half-maximal effect); conditions: purified GBA, blue fluorogenic substrate, 40 min
Outline: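 Normal human glucocerebrosidase (0.2 nM) with blue fluorogenic substrate (80 uM final) in citrate/phosphate pH 5.9 with 10mM sodium taurocholate, 0.01% tween-20; 40 min RT, NaOH/glycine stop; fluorescence Ex 365/Em 440; AC50 from a titration from 0.6 nM upwards.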

[2] = AP1 Signaling Pathway (AID 357); conditions: ME-180 AP-1-bla reporter, EGF-induced, beta-lactamase ratio, 5 h; at 7.69 µM (top of the series) unless noted;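 also: ME-180 reporter cells stimulated with EGF at its EC50 level; % is scaled to controls: 0 for no effect and ±100 for the full control effect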
Outline: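 Titration-series screen for positive or negative modulators of EC50 EGF-induced signaling in ME-180 cells carrying an AP-1-driven beta-lactamase reporter. After 5 hours at 37 degrees Celsius, CCF4 460nm/530nm emission ratio gave %Activity; AC50 values derived.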

[3] = NFAT Signaling Pathway (AID 444); conditions: Jurkat NFAT-bla M1, carbachol, beta-lactamase ratio, 5 h; at 7.69 µM (top of the series) unless noted;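 also: carbachol stimulus at about its EC50 of 1 µM final; % is scaled to controls: 0 for no effect and ±100 for the full control effect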
Outline: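 Read-out: CCF4 FRET ratio (460 nm/530 nm) after 1 h RT dye loading, used for %activity and AC50 from titration series. Cells: Jurkat NFAT-β-lactamase/M1 line, treated with compound plus 1 uM carbachol for 5 h, 37 °C.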

[4] = Stat Signaling Pathway (AID 446); conditions: ME-180 SIE beta-lactamase reporter, IL-6 stimulated, 5 h; at 7.69 µM (top of the series) unless noted;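 also: ME-180 cervical cancer cells given 40 pM IL-6 alongside compound; SIE-controlled beta-lactamase reporter measured as 460/530 nm FRET emission ratio; % is scaled to controls: 0 for no effect and ±100 for the full control effect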
Outline: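 FRET read-out (405 nm excitation, 460/530 nm emission) of a beta-lactamase reporter under a STAT-inducible element in ME-180 cervical carcinoma cells. Cells with compound receive 40 pM IL-6 for 5 h. Values are normalised to AC90 stimulation and AC90 JAK-inhibitor controls.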

[5] = target: Glucocorticoid receptor (Homo sapiens) (UniProt P04150); experiment: GR-EFC Redistribution (AID 451; calls by dose curve; also: potency is read from the fitted curve at half-maximal effect); conditions: CHO-K1 GR-EFC translocation, beta-gal luminescence, 2 h
Outline: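 Translocation of GR-ED fusion to nuclear EA restores b-gal, read by luminescence after 1 h room-temperature detection. Engineered CHO-K1 biosensor cells, 1,000/well, exposed 2 h at 37 C to titrations up to 46 uM final.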

[6] = target: Mitogen-activated protein kinase 10 (Mus musculus) (UniProt Q61831); experiment: JNK3 AlphaScreen Assay (AID 530); conditions: JNK3 lysate, c-Jun phosphorylation; series mostly up to 11.4 µM;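 also: kinase came from lysate of stimulated human HepG2 cells; signal reports phosphorylation of biotinylated GST-cJun 1-79 at Ser73 with 10 µM ATP; % is scaled to controls: 0 for no effect and ±100 for the full control effect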
Outline: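 qHTS titrations with 15 min compound pre-incubation before adding ATP (10 uM final). Read-out: AlphaScreen of Ser73-phosphorylated biotin-GST-cJun using HepG2 lysate JNK3 activated by IL-1β and TNFα.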

[7] = target: 3',5'-cyclic-AMP phosphodiesterase 4B (Homo sapiens) (UniProt Q07343); experiment: qHTS Assay for Inhibitors of PDE-IV (AID 607; active = well fitted activation curve with a large enough effect in the main read-out, with a control signal flat, not every such curve was filed as active; also: % of control where 0% means no effect); conditions: HEK293 ACTOne CNG channel cells, membrane potential fluorescence; series mostly up to 22.9 µM
Outline: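 Cell-based read-out of cAMP via a modified cyclic nucleotide-gated channel and membrane potential dye (535/590 nm) in HEK293 cells expressing PDE4 endogenously. Compounds tested up to 22.9 uM final; 100 uM RO 20-1724 reference.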

[8] = target: Glucocorticoid receptor (Homo sapiens) (UniProt P04150); experiment: GR-GFP Redistribution (AID 450;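 active = compounds whose dose series gives a full or clear partial fitted curve of increased nuclear translocation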; also: potency is read from the fitted curve at half-maximal effect); conditions: U2OS GR-GFP nuclear translocation, laser cytometry, 2 h
[9] = qHTS Assay for Identification of Small Molecule Agonists for Hypoxia Response Element Signaling Pathway (AID 914; active = well fitted activation curve with a large enough effect in the signal ratio, with a control signal flat, not every such curve was filed as active; the % refers to the signal ratio; also: % of control where 0% means no effect); conditions: ME-180 (cervical carcinoma) HRE-bla reporter, beta-lactamase ratio, CoCl2, 17 h; activation: active compounds read high
Outline: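 AC50 values come from titration-series %Activity, taken as the 460/530nm ratio of CCF4 fluorescence (excitation 405nm). CellSensor HRE-bla ME-180 cells were treated 17 hours at 37 C with compound plus an EC50 level of CoCl2.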

Sequence of Lysosomal acid glucosylceramidase (Homo sapiens) (P04062 whole entry, looked up): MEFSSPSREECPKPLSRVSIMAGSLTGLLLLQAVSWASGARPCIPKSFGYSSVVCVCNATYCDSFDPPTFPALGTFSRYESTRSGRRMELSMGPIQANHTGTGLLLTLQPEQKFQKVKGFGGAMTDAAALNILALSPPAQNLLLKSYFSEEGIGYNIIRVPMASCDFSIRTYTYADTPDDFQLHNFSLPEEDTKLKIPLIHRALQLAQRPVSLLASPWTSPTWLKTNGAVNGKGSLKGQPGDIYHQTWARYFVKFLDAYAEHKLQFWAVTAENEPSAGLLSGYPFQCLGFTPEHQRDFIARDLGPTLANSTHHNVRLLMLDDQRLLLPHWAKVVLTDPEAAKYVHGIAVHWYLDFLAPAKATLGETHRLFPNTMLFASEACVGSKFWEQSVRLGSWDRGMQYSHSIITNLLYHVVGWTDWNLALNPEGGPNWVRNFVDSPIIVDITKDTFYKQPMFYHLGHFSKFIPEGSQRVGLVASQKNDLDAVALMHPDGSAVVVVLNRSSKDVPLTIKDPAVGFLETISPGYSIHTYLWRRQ
Sequence of 3',5'-cyclic-AMP phosphodiesterase 4B (Homo sapiens) (Q07343 whole entry, looked up): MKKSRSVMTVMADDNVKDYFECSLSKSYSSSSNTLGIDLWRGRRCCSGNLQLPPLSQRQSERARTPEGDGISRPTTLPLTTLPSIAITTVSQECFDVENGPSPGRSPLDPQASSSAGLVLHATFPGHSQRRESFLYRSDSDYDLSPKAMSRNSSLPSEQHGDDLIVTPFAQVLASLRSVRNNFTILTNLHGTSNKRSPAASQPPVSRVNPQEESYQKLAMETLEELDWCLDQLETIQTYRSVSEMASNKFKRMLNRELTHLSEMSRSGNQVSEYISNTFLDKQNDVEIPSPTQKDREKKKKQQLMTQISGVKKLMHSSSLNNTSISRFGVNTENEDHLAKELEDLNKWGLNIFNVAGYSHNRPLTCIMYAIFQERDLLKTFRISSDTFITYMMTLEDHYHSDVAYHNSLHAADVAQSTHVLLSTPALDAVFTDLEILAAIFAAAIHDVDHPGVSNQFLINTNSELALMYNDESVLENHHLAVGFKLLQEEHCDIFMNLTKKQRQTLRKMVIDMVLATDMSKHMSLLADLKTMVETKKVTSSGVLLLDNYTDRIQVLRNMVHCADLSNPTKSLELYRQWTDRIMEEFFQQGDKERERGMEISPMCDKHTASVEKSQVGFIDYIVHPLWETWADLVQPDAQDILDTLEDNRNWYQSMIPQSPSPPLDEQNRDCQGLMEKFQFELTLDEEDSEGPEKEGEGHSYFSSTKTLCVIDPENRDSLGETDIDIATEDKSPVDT
Sequence of Glucocorticoid receptor (Homo sapiens) (P04150 whole entry, looked up, the tested form may be a part): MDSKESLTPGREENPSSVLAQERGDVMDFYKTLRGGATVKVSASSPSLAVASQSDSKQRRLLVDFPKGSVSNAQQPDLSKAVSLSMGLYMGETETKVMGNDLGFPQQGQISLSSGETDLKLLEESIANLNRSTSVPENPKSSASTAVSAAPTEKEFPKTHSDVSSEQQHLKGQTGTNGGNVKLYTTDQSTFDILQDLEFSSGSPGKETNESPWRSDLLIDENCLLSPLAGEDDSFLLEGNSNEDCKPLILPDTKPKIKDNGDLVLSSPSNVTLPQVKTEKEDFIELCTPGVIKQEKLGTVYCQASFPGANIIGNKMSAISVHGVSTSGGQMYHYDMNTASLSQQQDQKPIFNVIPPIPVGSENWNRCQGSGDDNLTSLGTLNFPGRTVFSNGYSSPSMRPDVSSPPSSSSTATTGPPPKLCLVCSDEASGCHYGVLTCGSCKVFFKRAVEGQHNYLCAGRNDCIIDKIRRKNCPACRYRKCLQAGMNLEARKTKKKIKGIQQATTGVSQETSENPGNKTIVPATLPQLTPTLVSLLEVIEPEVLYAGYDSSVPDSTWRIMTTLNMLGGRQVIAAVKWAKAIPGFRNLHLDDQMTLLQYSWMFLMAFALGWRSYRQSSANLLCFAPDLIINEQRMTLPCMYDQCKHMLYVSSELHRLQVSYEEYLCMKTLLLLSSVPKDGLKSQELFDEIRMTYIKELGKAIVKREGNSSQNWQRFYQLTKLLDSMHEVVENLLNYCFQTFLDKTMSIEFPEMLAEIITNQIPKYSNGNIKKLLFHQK

O=C1OC2(c3ccc(O)cc3Oc3cc(O)ccc32)c2c1c(-c1ccccc1)c(-c1ccccc1)c(-c1ccccc1)c2-c1ccccc1
inactive: Potency [1] > 11.4 µM | activity change, negative = inhibition [2] -28.2% | activity change, negative = inhibition [3] 5.71% | activity, negative = inhibition [4] -17.7% | Potency [5] > 9.22 µM | Potency [6] | Potency [7]

Cc1cc(C)nc(NC(=O)COc2ccc(Cl)cc2)c1
inactive: Potency [1] > 11.4 µM | activity change, negative = inhibition [2] 7.73% | activity change, negative = inhibition [3] -19.2% | Potency [8] > 46 µM | Potency [5] > 9.22 µM | Potency [6] | Potency [7]

O=C(O)c1ccncc1.O=C(O)c1ccncc1.[Cl][Pt]([Cl])([Cl])[Cl]
inactive: Potency [1] > 11.4 µM | activity change, negative = inhibition [2] 2.72% | activity change, negative = inhibition [3] -19.9% | Potency [8] > 46 µM | Potency [5] > 9.22 µM | Potency [6] | Potency [7]

CC1(C)S[C@@H]2[C@H](C(=O)O)N=C(Cc3ccccc3)N2[C@H]1C(=O)O
inactive: Potency [1] > 11.4 µM | activity change, negative = inhibition [2] 2.18% | activity change, negative = inhibition [3] 8.91% | Potency [8] > 46 µM | Potency [5] > 9.22 µM | Potency [6] | Potency [7]

CC(C)(CN)SCc1ccccc1
inactive: Potency [1] > 11.4 µM | activity change, negative = inhibition [2] 5.51% | activity change, negative = inhibition [3] -0.0753% | Potency [8] > 46 µM | Potency [5] > 9.22 µM | Potency [6] | Potency [7]

NC(=O)CS(=O)C[C@H](N)C(=O)O (stereo not given in full)
inactive: Potency [1] > 11.4 µM | activity change, negative = inhibition [2] 23.6% | activity change, negative = inhibition [3] 11% | activity, negative = inhibition [4] 5.38% | Potency [5] > 9.22 µM | Potency [6] | Potency [7] | activation [9] 18.8%

CC(C)C1=C[C@@]23CC[C@@H]4[C@](C)(CCC[C@@]4(C)C(=O)O)[C@@H]2C[C@@H]1[C@@H](C(=O)O)[C@@H]3C(=O)O
inactive: Potency [1] > 11.4 µM | activity change, negative = inhibition [2] 1.99% | activity change, negative = inhibition [3] 4.67% | activity, negative = inhibition [4] 5.23% | Potency [5] > 9.22 µM | Potency [6] | Potency [7]
